Reference: PubChem BioAssay (Tox21)
Records with an inconclusive call do not appear. Values without a mark were called inactive. Calls of active or inactive are those of the source. Calls come from the whole dose curve.

Assay: qHTS assay to identify small molecule antagonists of the sonic hedgehog signaling (Shh) pathway (AID 1259369); note: nearly all actives have a fitted effect of over 45% in size
Details: NIH/3T3 Gli1-Luc reporter, Shh antagonist, luminescence 24 h; series mostly up to 42.5 µM; activity change, negative = inhibition: at the top concentration
Text: U.S. Tox21 Program National Center for Advancing Translational Sciences [NCATS] NIH Chemical Genomics Center [NCGC] U.S. Environmental Protection Agency [EPA] National Institutes of Environmental Health Sciences [NIEHS] National Toxicology Program [NTP] U.S. Food and Drug Administration [FDA] Tox21 Assay Overview: The sonic hedgehog (Shh) pathway is essential for normal embryonic development. Dysregulation of the Shh pathway can cause severe developmental defects in organs. Therefore chemicals that interfere with the pathway are potential developmental toxicants. A cell line designated 3T3Gli1-Luc (DMB/OARSA/CFSAN/FDA, Laurel, MD), a NIH/3T3 derived clone containing stably integrated Gli1-Luc reporter is used to detect chemical interference of the Shh pathway, by changes in the expression of the firefly Luc gene under the control of the Gli1 transcriptional response element. This cell line was used to screen Tox21 libraries for identifying and prioritizing the potential developmental toxicants that interfere Shh pathway. Conditioned medium-stimulated mode was used to screen for chemicals inhibiting Shh signaling.
Tox21 Assay Protocol Summary: 3T3 Gli1-Luc cells were dispensed at 2,000 per well in 5uL of culture medium into white solid bottom 1536-well plates (Greiner Bio-One, Monroe, NC) using a Multidrop Combi (Thermo Scientific, Waltham, MA) dispenser. The assay plates were incubated at 37 C and 5% CO2 for 4hr, and then 23nL of compounds dissolved in DMSO and positive control were transferred using a Pintool station (Wako, San Diego, CA). The compound transfer was followed by the addition of 1ul conditioned medium or assay buffer using two separate tips of Flying Reagent Dispenser (FRD, Aurora Discovery, San Diego, CA). The assay plates were incubated at 37C and 5% CO2 for 24hr. For luciferase read, 4uL of Amplite Luciferase reporter gene assay reagent (AAT Bioquest, Inc. Sunnyvale, CA) was added to each well of the assay plates using FRD and incubated at room temperature for 30min. The luminescence signal was measured using a ViewLux plate reader (Perkin Elmer, Shelton, CT).
% is set by controls: 0 for no effect and ±100 for the full control effect.

Row | SMILES | activity change, negative = inhibition | Potency
1 | Nc1nc2c(ncn2COC(CO)CO)c(=O)[nH]1 | 19.6% | –
2 | CC(C)(C)c1nnc(NS(=O)(=O)c2ccccc2)s1 | -8.21% | –
3 | CCN(CC)CCOCCOC(=O)C1(c2ccccc2)CCCC1 | -22.8% | –
4 | CCCN(CCC)CCc1cccc2c1CC(=O)N2 | 10.4% | –
5 | CC(C)(O)C(=O)c1ccccc1 | 0% [at 92.4 µM] | –
6 | CO[Si](CCCOCC1CO1)(OC)OC (stereo not given) | – | inactive
7 | c1ccc(CC2=NCCN2)cc1 | 17.5% | –
8 | OC[C@]1(O)OC[C@@H](O)[C@H](O)[C@@H]1O | – | inactive
9 | CCOC(C)(C)C | 24.4% [at 92.4 µM] | –
10 | C1OCOCO1 | 16.1% [at 92.4 µM] | –
11 | NC(=O)COCCN1CCN(C(c2ccccc2)c2ccc(Cl)cc2)CC1 (stereo not given) | -1.31% | –
12 | CC(=O)OCC(=O)[C@@]1(O)CC[C@H]2[C@@H]3CCC4=CC(=O)CC[C@]4(C)[C@H]3C(=O)C[C@@]21C | 7.01% | –
13 | COC(=O)[C@@H](N)Cc1ccc(O)c(O)c1 | -17.7% | –
14 | CCOC(=O)c1cccc(N)c1 | 8.85% | –
15 | NC(CSCC(=O)O)C(=O)O (stereo not given) | 4.45% | –
16 | NS(=O)(=O)c1cc2c(cc1Cl)NC(C1CC3C=CC1C3)NS2(=O)=O (stereo not given) | 3.8% | –
17 | COCCc1ccc(OCC(O)CNC(C)C)cc1 (stereo not given) | – | inactive
18 | O=c1cc(CO)occ1O | 15.8% | –
19 | CC(C[N+](C)(C)C)OC(N)=O (stereo not given) | 30.1% | –
20 | O=C(O)CCCl | 12.2% [at 92.4 µM] | –

Row | SMILES | activity change, negative = inhibition | Potency
21 | CC(C)CNCC(C)C | 17.9% [at 92.4 µM] | –
22 | COc1ccc2c(c1)CCCC2=O | 24% | –
23 | CCOC(=O)c1c(C)n(C)c2ccc(O)cc12 | 1.74% | –
24 | CCO/C([O-])=N/c1c[n+](N2CCOCC2)no1 | 21.8% | –
25 | c1ccc([C@H]2CN3CCSC3=N2)cc1 | -25.8% | –
26 | CCC(C)C1CCCCC1=O (stereo not given) | 2.06% [at 92.4 µM] | –
27 | NC(=O)Nc1ccccc1 | 46.7% [at 92.4 µM] | –
28 | CC(C)c1cc2c(cc1S(=O)(=O)O)[C@@]1(C)CCC[C@@](C)(C(=O)O)[C@@H]1CC2 | 24.4% | –
29 | CN1C(=O)N(C)C(O)C1O (stereo not given) | -8.55% [at 92.4 µM] | –
30 | C[N+](C)(C)CC(O)CC(=O)[O-] (stereo not given) | 2.71% | –
31 | C=C(C)CS(=O)(=O)O | 5.46% [at 92.4 µM] | –
32 | CC/C=C\CCOC(C)=O | 2.72% [at 92.4 µM] | –
33 | COC(=O)CCSCCC(=O)OC | 17.4% [at 92.4 µM] | –
34 | CCOC(=O)[C@H](CCc1ccccc1)N[C@@H](C)C(=O)N1[C@H](C(=O)O)C[C@@H]2CCC[C@@H]21 | 26.1% | –
35 | N[C@@H](C(=O)N[C@@H]1C(=O)N2C(C(=O)O)=C(Cl)CS[C@H]12)c1ccccc1 | -3.06% [at 8.39 µM] | –
36 | CCCCCSCCCCC | -10% [at 92.4 µM] | –
37 | O=C(O)CNC(=O)c1ccc([N+](=O)[O-])cc1 | 21.1% [at 92.4 µM] | –
38 | NS(=O)(=O)c1cc(C(=O)O)cc(N2CCCC2)c1Oc1ccccc1 | 37% | –
39 | COC(=O)c1ccc(C)cc1C1=NC(C)(C(C)C)C(=O)N1 (stereo not given) | 0% [at 92.4 µM] | –
40 | CCCCNC(=O)NCCCC | 0.317% [at 92.4 µM] | –
